Source: PubChem BioAssay AID1233 (SRMLSC, 2008)
Results with a measured potency or affinity are listed apart. The source made the active and inactive calls.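 Rule for the calls: active = a dose-response curve fit returns a half-maximal inhibitory concentration, extrapolated values included; inactive = the fit returns no such concentration.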

target: HMG-CoA reductase [Enterococcus faecalis] (UniProt Q9FD70); assay: inhibitors of E. faecalis class II HMGR, confirmation, biochemical, Enterococcus faecalis (AID 1233); details: purified E. faecalis HMGR, NADPH absorbance 340 nm kinetics; series mostly up to 100 µM

outcome, inactive:
CN(C)c1ccc(N=C/C=C2\N(C)c3ccccc3C2(C)C)cc1, Cc1ccc(S(=O)(=O)NCCCCCC(=O)N(C)C)cc1, COc1ccc(CC(=O)OCc2cc(=O)n3cc(Br)ccc3n2)cc1OC, O=C(C1c2ccccc2C(=O)N2CCc3ccccc3C12)N1CCN(Cc2ccccc2)CC1 (configuration not stated), COc1ccc(CCNC(=O)CCNC(=O)c2ccc(Cl)cc2)cc1OC, Cc1ccc(-c2noc(CSc3nnc(Cc4ccccc4)n3-c3ccc(Cl)cc3)n2)cc1, CCCCCCCCNC(=S)NCCN1CCCCC1, CCc1cccc2c(C#N)cn(CCOc3ccccc3OC)c12, COc1ccccc1CNC(=O)C1CCCN(S(=O)(=O)c2c(C)[nH]c(=O)[nH]c2=O)C1 (configuration not stated), CCOc1ccc(S(=O)(=O)N(C)CCO)cc1-c1nc2c(C(C)(C)C)nn(C)c2c(=O)[nH]1, O=c1c(OC2OC(CO)C(O)C(O)C2O)c(-c2ccc(O)c(O)c2)oc2cc(O)cc(O)c12 (configuration not stated), CC(C)[C@H](NC(N)=O)C(=O)Nc1cccc(S(=O)(=O)N2CCOCC2)c1, CCn1c2ccccc2c2cc(CNCc3ccc(OC)cc3OC)ccc21, CC(C)N(C(=O)Cn1cnc2cc([N+](=O)[O-])ccc2c1=O)C(C)C, Clc1ccc(NNc2ccnc3cc(Cl)ccc23)cc1, O=C1c2ccccc2C(=O)C1c1ccc2ccccc2n1, COC(=O)C1C(c2ccc(N(C)C)cc2)C(C(=O)OC)S(=O)(=O)CS1(=O)=O (configuration not stated)
